VACV mCherry inh: inhibitors of vaccinia virus infection (mCherry reporter signal); Vaccinia virus mCherry reporter infection, fluorescence; Potency, µM (top dose mostly 36.5 µM), for the others: at the highest dose activity change, negative = inhibition, actives largely listed as inhibitors; 310,000 tested, 0.63% active; calls by dose curve; tested in A549 cells; note: % is set by controls: 0 for no effect and ±100 for the full control effect; nearly all actives have a fitted effect of over 35% in size
VACV Venus inh: inhibitors of vaccinia virus (Venus reporter); 330,000 tested, 0.46% active; Potency, µM (doses to about 36.5 µM), for the others: at the top dose activity change, negative = inhibition, usual class: inhibitors; Vaccinia virus Venus reporter expression, fluorescence; calls by dose curve; tested in A549 cells; note: % is set by controls: 0 for no effect and ±100 for the full control effect; nearly all actives have a fitted effect of over 30% in size
Pf growth 96h: inhibits malaria parasite growth, 96 h | AID 504834 | 320,000 tested, 6.9% active | Potency, µM (top dose mostly 28.7 µM), for inactives: at the top dose activity change, negative = inhibition, hits mostly inhibitors | P. falciparum luciferase reporter growth, 96 h; note: % is set by controls: 0 for no effect and ±100 for the full control effect
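Cell-based qHTS: luciferase-tagged P. falciparum in erythrocytes (2% hematocrit, 0.05% parasitemia final) incubated with compounds for 96 hours, 37 C, 5% CO2; luciferase detection reagent then added and luminescence measured.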
NS1 inh: inhibitors of influenza NS1 protein function. 270,000 tested, 0.4% active. Potency, µM (top dose mostly 46.1 µM), for inactives: at the top dose activity, positive = more growth; calls by dose curve; note: actives are rising curves; nearly all actives have a fitted effect of over 50% in size
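OD600 was taken as the measure of yeast growth restored by compound in an NS1-expressing S. cerevisiae strain. Cells had been washed out of glucose medium and diluted 1:100 into galactose -URA medium, pH 6.0.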
HCV inh: blocks hepatitis C virus; Huh7.5.1 HCVcc-Cre infection, luciferase reporter, 44 h; AID 651820; Potency, µM (titrated, usually from 41.8 µM), for inactives: top-dose activity change, negative = inhibition, hits mostly inhibitors; 340,000 tested, 3.4% active; note: % is set by controls: 0 for no effect and ±100 for the full control effect
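Cells seeded at 1,000/well and cultured 4 h, then compounds added followed by HCVcc-Cre virus (~0.5 moi). After 44 h further culture, luciferase substrate was added, plates held 15 min at room temperature, and luminescence read for 15 sec.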
Pf growth 48h: inhibits P. falciparum growth in the first generation, 48 h; P. falciparum luciferase growth in erythrocytes, 48 h; Potency, µM (titrated, usually from 28.7 µM), for inactives: at the top dose activity change, negative = inhibition, hits mostly inhibitors; 310,000 tested, 5.9% active; AID 504832; note: % is set by controls: 0 for no effect and ±100 for the full control effect
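Parasite viability was followed by luminescence of a genomically integrated firefly luciferase. Cultures held 0.1% parasitemia at 2% hematocrit (final), incubated under 5% CO2 at 37 C.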
The depositor's hits bear a star; [ ] = remark or other dose. A selection: hits, their analogues and other compounds. The true share with any hit is near 11%. Unless noted, calls come from the whole dose curve; as a rule, active = well fitted inhibition curve with a large enough effect; inconclusive = small, poorly fitted or top-dose-only effect, or another doubt; inactive = no such curve, though single readings can be large or run the other way. Potency is the fitted concentration of half-maximal effect.

O=C(COC(=O)Cc1ccccc1F)NCc1ccccc1Cl was read as VACV mCherry inh inactive and VACV Venus inh -10.6%.
For CCOC(=O)c1oc2cc(O)c(CC)cc2c(=O)c1-c1ccc2c(c1)OCCO2 the results were VACV mCherry inh inactive, VACV Venus inh -9.4%, Pf growth 96h -2.5%, NS1 inh -22.9%, HCV inh inconclusive and Pf growth 48h -21.6%.
`CC(Oc1cccc(Cl)c1)C(=O)Nc1cc(S(=O)(=O)N2CCCCC2)ccc1N1CCOCC1` (stereo not drawn) gave VACV mCherry inh inactive, VACV Venus inh -9.2%, Pf growth 96h 10.4µM*, HCV inh inconclusive and Pf growth 48h 10.4µM*.
For COc1ccccc1OCC(=O)Nc1sc2c(c1C(=O)NCC1CCCO1)CCC2 (stereo not drawn) the results were VACV mCherry inh -15.9%, VACV Venus inh -9.1%, Pf growth 96h 10.4µM*, NS1 inh 7.9%, HCV inh 0.891µM* and Pf growth 48h 13.1µM*.
For CC(OC(=O)c1nc(Cl)ccc1Cl)C(=O)NC1CCCCC1C (stereo not drawn) the results were Pf growth 96h -8.9%, HCV inh 7.4% and Pf growth 48h 5.8%.
`CC(C)[C@H](NC(=O)c1ccc(C(C)(C)C)cc1)C(=O)N1CCN(Cc2ccc3c(c2)OCO3)CC1` gave VACV mCherry inh -9.6%, VACV Venus inh -24.2% and HCV inh 11.2µM*.
For O=C(NNC(=S)Nc1ccccc1)c1cc(-c2cccnc2)nc2ccccc12 the results were VACV mCherry inh inactive, VACV Venus inh -5.3%, Pf growth 96h 1.17µM*, NS1 inh -4.8%, HCV inh 8.1% and Pf growth 48h inconclusive.
Cc1cccc(NC(=O)c2c(F)c(F)c(F)c(F)c2F)c1 was read as VACV mCherry inh -3.7%, VACV Venus inh -9.3%, Pf growth 96h inconclusive, NS1 inh 3.3% and HCV inh inconclusive.
COc1cc2cc(CN(Cc3cccs3)C(=S)Nc3ccccc3)c(=O)[nH]c2cc1OC was read as VACV mCherry inh -24.2%, VACV Venus inh -23.0%, Pf growth 96h -0.9%, NS1 inh 26.7%, HCV inh inconclusive and Pf growth 48h 11.7µM*.
Cn1c(=O)c([N+](=O)[O-])c(N2CCN(Cc3ccc4c(c3)OCO4)CC2)c2ccccc21 was read as VACV mCherry inh -5.6%, VACV Venus inh -26.2%, Pf growth 96h 11.7µM*, NS1 inh -5.5%, HCV inh -28.8% and Pf growth 48h 11.7µM*.
`CC(=O)N1CCc2cc(S(=O)(=O)CCC(=O)Nc3ccccc3F)ccc21` gave Pf growth 96h -11.1%, NS1 inh 1.4%, HCV inh 19.2% and Pf growth 48h 6.0%.
For Cc1ccc2[nH]c(C(=O)O)c(NC(=O)CN3CCN(c4cccc(C)c4C)CC3)c2c1 the results were VACV Venus inh -5.4%, Pf growth 96h 4.65µM*, NS1 inh -6.0%, HCV inh 9.1% and Pf growth 48h 0.0%.
`O=C(c1ccc(S(=O)(=O)c2ccc(F)cc2)c([N+](=O)[O-])c1)N1CCCCCC1` gave VACV mCherry inh -18.7%, VACV Venus inh inconclusive, Pf growth 96h -17.4%, NS1 inh 3.2%, HCV inh inconclusive and Pf growth 48h 3.29µM*.
Screening CCCC(=NCCc1c(C)[nH]c2ccccc12)C1=C(O)CC(c2ccccc2)CC1=O (stereo not drawn) returned VACV mCherry inh inconclusive, VACV Venus inh inconclusive, Pf growth 96h -16.4%, NS1 inh 11.9%, HCV inh inconclusive and Pf growth 48h 13.1µM*.
Cn1c(C(=O)N2CCCC2)cc2c(=O)n(C)c3ccccc3c21 was read as Pf growth 96h -21.3%, NS1 inh -3.4% and HCV inh 9.5%.
Screening CCN(Cc1cc2cc(OC)ccc2[nH]c1=O)C(=O)Cc1ccc(OC)cc1 returned VACV Venus inh -14.9%, Pf growth 96h -11.6%, NS1 inh -25.2%, HCV inh inconclusive and Pf growth 48h inconclusive.

Source: PubChem
